This excerpt belongs to a sample that is enriched for hits.
AmpC detergent: AmpC beta-lactamase inhibition with detergent present | P00811 | 370,000 tested, 0.041% active | AID 485294 | AmpC hydrolysis of nitrocefin, absorbance 480 nm, 0.01% Triton | Potency, µM (highest dose often 114 µM), inactives show at the highest dose activity change, negative = inhibition, usual class: inhibitors;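 note: potency is the fitted concentration of half-maximal effect; 0% = no-compound wells and -100% = no-enzyme wells; nearly all actives have a fitted effect of over 25% in size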
Target sequence (P00811 whole entry, looked up): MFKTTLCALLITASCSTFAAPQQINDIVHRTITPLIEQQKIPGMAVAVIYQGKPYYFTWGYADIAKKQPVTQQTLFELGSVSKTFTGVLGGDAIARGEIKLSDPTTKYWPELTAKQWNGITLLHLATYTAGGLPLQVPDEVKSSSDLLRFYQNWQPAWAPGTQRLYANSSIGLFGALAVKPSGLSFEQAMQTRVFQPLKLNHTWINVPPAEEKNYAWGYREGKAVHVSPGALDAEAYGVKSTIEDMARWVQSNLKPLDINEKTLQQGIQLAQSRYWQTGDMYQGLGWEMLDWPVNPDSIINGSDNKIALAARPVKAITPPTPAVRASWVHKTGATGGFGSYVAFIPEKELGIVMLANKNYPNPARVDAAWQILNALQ
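AmpC (5.3 nM in the dispensed reagent) in 20 mM phosphate pH 7.0 with 0.01% (detergent screen) or 0.0001% Triton X-100 was preincubated with compounds for 15 min at room temperature. Nitrocefin was then added from an 800 uM solution, and hydrolysis was followed at 480 nm.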
AmpC no deterg: blocks E. coli AmpC beta-lactamase in detergent-free assay | P00811 | AmpC nitrocefin hydrolysis, absorbance 480 nm, 0.0001% Triton | Potency, µM (top dose mostly 57.1 µM), for the others: top-dose activity change, negative = inhibition, most hits filed as inhibitors | 330,000 tested, 0.52% active | AID 485341;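 note: potency is the fitted concentration of half-maximal effect; plate controls were no compound for no effect and no enzyme for full effect; nearly all actives have a fitted effect of over 20% in size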
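20 mM phosphate pH 7.0 + 0.01% (detergent screen) or 0.0001% Triton X-100; 5.3 nM AmpC reagent; cpd preinc 15 min RT; nitrocefin (800 uM stock) to start; A480 q20 s × 4 min; Activity was normalised to no-enzyme and no-compound control wells.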
AMA1 RON2 block: inhibitors of Plasmodium falciparum AMA1-RON2 interaction; AlphaScreen AMA1-biotinylated RON2 peptide binding; Potency, µM (titrated, usually from 58.2 µM), without a hit: at the highest dose activity change, negative = inhibition, actives largely listed as inhibitors; 360,000 tested, 0.2% active; AID 720542;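 note: potency is the fitted concentration of half-maximal effect; 0% = vehicle wells and -100% = peptide control; nearly all actives have a fitted effect of over 45% in size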
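AMA1 (3D7) with his tag at 25 nM final met compounds first, then biotinylated RON2 peptide at 25 nM; detection used donor plus acceptor beads, 10 µg/mL apiece, read by AlphaScreen after 30 min at room temperature.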
CHX counter: counter-screen for Shiga toxin inhibitors: cycloheximide protein synthesis inhibition | cell reporter, cycloheximide protein synthesis inhibition counterscreen | 300,000 tested, 12% active | max response, % | AID 2314; in the data active = max response mostly above about 13%, no sharp cut-off; inactive = mostly below about 14%; note: read at 38.3 µM for the half of the compounds with a filed dose; 0% is about no effect
Shiga inhibitor: blocks Shiga toxin action in Vero cells. Vero cells, Shiga toxin protein synthesis inhibition reporter. inhibition, % at 38.7 µM. 290,000 tested, 9.2% active. AID 2315; in the data active = inhibition mostly above about 28%, no sharp cut-off; inactive = mostly below about 43%; note: 0% is about no effect
SARS PLP yeast: blocks SARS-CoV papain-like protease in a yeast assay | S. cerevisiae expressing SARS-CoV PLpro, growth rescue | Potency, µM (doses to about 32.9 µM), for the others: top-dose activity, positive = growth rescue, actives largely listed as activators | 330,000 tested, 0.19% active; calls by dose curve; note: potency is the fitted concentration of half-maximal effect; 0% is about no effect; nearly all actives have a fitted effect of over 55% in size
* hit, by the source's call; ? = inconclusive; . = no result given; + = active, no number; ! = not confirmed by another sample; [ ] = dose if it differs, or a comment. Unless noted, calls come from the whole dose curve; as a rule, active = well fitted curve in the direction sought with a large enough effect; inconclusive = small, poorly fitted or top-dose-only effect, or another doubt; inactive = no such curve, though single readings can be large; an effect the other way counts as inactive or inconclusive.

SMILES | AmpC detergent | AmpC no deterg | AMA1 RON2 block | CHX counter | Shiga inhibitor | SARS PLP yeast
Cc1ccc(Cn2ccsc2=NC(=O)COC(=O)c2ccc(O)cc2O)cc1 | -2% | -29% | -14% | 38* | 135* | 0%
CCCSc1nc(N)nc(-c2cccs2)c1C#N | -4% | -36% | 4% | 35* | 84* | -29%
O=C1C2=C(Nc3ccccc3SC2c2ccco2)c2ccccc21 (centres undefined) | 3% | -38% | ? | 33* | 78* | -14%
COc1ccc(/C=N/N(C(C)=O)c2nc(-c3ccc(C)cc3)cs2)cc1 | -17% | 3% | -2% | -1 | 22 | 0%
Cc1cc(NC(=O)Nc2ccc(Cl)cc2)no1 | -1% | -26% | 3% | 27* | . | -11%
COC(=O)c1ccc(CNC(=O)c2cc3ccccc3oc2=O)cc1 | -3% | -20% | 3% | 1 | 3 | 5%
COc1ccccc1NC(=O)Nc1ccc(NC(=O)c2ccccc2O)cc1 | -13% | -45% | 0% | 8 | 14 | -1%
OCCn1c(SCCOc2ccccc2)nc2ccccc21 | 3% | -12% | 5% | 2 | 14 | -1%
CCCOc1nc(SCCC)nc2c1cnn2-c1ccccc1 | 5% | -11% | 15% | 3 | 10 | -1%
Oc1c(N=Nc2ccccn2)ccc2ccccc12 | -9% | -15% | ? | 36* | 79* | -32%
Cc1ccc2[nH]c(C(=O)N3CCC(C(N)=O)CC3)cc2c1 | 7% | -9% | 11% | 16 | . | 14%
COc1cccc(-c2csc(N3CCN(C(=S)Nc4ccccc4)CC3)n2)c1 | -4% | -56% | 14% | 1 | -4 | 1%
Cn1c(Oc2ccccc2NCc2cc(Br)ccc2O)cc(=O)n(C)c1=O | ? | 22µM* | -2% | -4 | -2 | 0%
N#Cc1nc(-c2ccccc2)oc1NCc1ccco1 | ? | -9% | -25% | 24* | + | -19%
N#Cc1ccc(NC(=O)COC(=O)CCNS(=O)(=O)c2ccccc2)cc1 | -5% | -14% | 12% | 45* | 12 | -1%
CCCC(=O)c1ccc(N2CCCCCC2)c(F)c1 | -8% | -17% | 25% | 40* | 68* | -3%
Cn1c(C(C#N)C(=O)c2ccco2)nc2ccccc21 (centres undefined) | ? | -26% | 28% | 34* | 71* | 2%
Clc1ccccc1C1Nc2cccc3cccc(c23)N1 | ? | -31% | -30% | 4 | 23 | -10%
COc1ccc(N/C=C\C(=O)c2ccc3ccccc3c2)cc1 | ? | -23% | 0% | 29* | 24 | 5%
COc1ccc(S(=O)(=O)N2CCN(c3ncccn3)CC2)cc1 | . | . | 4% | . | . | .
COC(=O)[C@]12CCCCC=C1N(Cc1ccc3c(c1)OCO3)C(=O)[C@H](CC(=O)NCC1CCCCC1)C2 | . | . | -18% | . | . | .
O=c1cc(N2CCC3(CC2)OCCO3)[nH]c(=O)n1-c1ccc(Br)cc1 | 1% | -24% | -2% | -1 | 15 | -9%
CC(C)(C)c1ccc(C(=O)NCC(=O)NNC(=O)c2ccccc2O)cc1 | ? | -25% | 94% | . | . | 28%
CCc1ccc(CCC(=O)Nc2nccs2)o1 | 12% | -39% | -11% | 34* | 60* | -10%
O=C(CC(Nc1ccc(Cl)cc1)C(=O)O)c1ccccc1 (centres undefined) | -4% | -22% | -6% | 54* | 42* | 2%
SMILES | AmpC detergent | AmpC no deterg | AMA1 RON2 block | CHX counter | Shiga inhibitor | SARS PLP yeast
CN1C(=O)CS(=O)c2ccc(C(=O)NCCC3=CCCCC3)cc21 (centres undefined) | ? | -17% | 2% | -2 | 0 | -4%
Cc1ccccc1NCC(=O)N=Nc1c(O)[nH]c2ccc([N+](=O)[O-])cc12 | 1% | -34% | 76% | 1 | 21 | -2%
O=C(O)CC(C(=O)O)n1nc(-c2ccccc2)cc1-c1ccccc1 (centres undefined) | -2% | -19% | 0% | 39* | 73 | 1%
Cn1ccnc1SCC(=O)Nc1ccc2c(c1)OCO2 | 7% | -21% | -1% | 41* | 69 | 0%
CCn1cc(Br)c(C(=O)N(C)Cc2ccccc2)n1 | ? | -14% | 0% | 1 | -10 | 4%
CC(=O)N1CCN(C(=O)CSc2nc3c(cnn3-c3ccccc3)c(=O)[nH]2)CC1 | 1% | 2% | 0% | 38* | 78* | 2%
O=C(/C=C/c1ccc(F)cc1)NCc1cccs1 | -6% | -21% | 13%[2.32 µM] | 26* | 94* | -14%
NC(=O)c1ccccc1NC(=O)CCCc1ccccc1 | -12% | -15% | -6% | 20* | . | 2%
CC(=O)Oc1ccc(C(=O)Nc2ccccc2C(=O)Nc2cccc(C(=O)O)c2)cc1 | -1% | -13% | -9% | -3 | -7 | .
COCCC(=O)N1CCCC(CCC(=O)NCc2ccc(F)c(F)c2)C1 (centres undefined) | 1% | -18% | 8% | 17* | 79* | -1%
COc1ccc(CCn2c(-c3cc([N+](=O)[O-])cc([N+](=O)[O-])c3)nc3nc4ccccc4nc32)cc1 | -12% | -20% | -7% | -3 | 3 | 12%
O=C(CSC1=NCCS1)Nc1nc2c(s1)CCCC2 | 5% | -22% | 60% | 39* | 99* | 5%
CCN(CC)CCCNC(=O)CCCn1c(=O)[nH]c2ccc(Br)cc2c1=O | -1% | . | . | . | . | .
CC(C)(C)C(=O)N/C(N)=N/c1nc2ccccc2o1 | 2% | -27% | 65% | 50* | 71* | -2%
Cc1cccc(OCC(=O)NC2CCCCCC2)c1C | 2% | -15% | 1% | 4 | -16 | 2%
Cc1ccc(NC(=O)C(C)SCc2ccccc2)cc1 (centres undefined) | 1% | -25% | -5% | 30* | 82* | -1%
COc1ccc(-c2cc3ccc(OCC(N)=O)cc3oc2=O)cc1OC | -8% | -6% | -3% | 9 | 18 | 8%
Cn1c(COc2ccccc2)nc2ccccc21 | -1% | -6% | -1% | 32* | 67* | 8%
COc1cccc(C(=O)NN=C2CCCC2)c1 | ? | -29% | 31% | 38* | 67* | -4%

Source: PubChem BioAssay (National Center for Advancing Translational Sciences (NCATS))
